From PubChem BioAssay AID435005 (Broad Institute, 2010)
The campaign covered roughly 300,000 compounds. About 2,400 (0.8%) were called active. What follows is part of a selection rich in actives, with near analogues and random picks from the rest. Unmarked numbers belong to inactive results.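 Rule for the calls: active = Every replicate reaches about 75%, or at least half do and their mean reaches it too (limit read from the data); inconclusive = At least half of replicates reach the limit but their mean does not; inactive = Under half of replicates reach the limit.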

Assay: INS-1E beta cell survival under cytokines – luminescence, primary screen (AID 435005);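 note: 0% = cytokine-treated negative control wells and 100% = positive control rescue; higher means more ATP so stronger rescue from cytokine killing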
Details: INS-1E cytokine-induced death, ATP luminescence, 48 h; stronger effect = higher value; percent of positive-control rescue, neutral wells zero; concentration not given here

| SMILES | protection from apoptosis |
| --- | --- |
| CC(=O)Nc1ccc(S(=O)(=O)Nc2ccc(N3CCOCC3)c(F)c2)cc1 | 2.71% |
| CN(Cc1ccc(F)cc1)C(=O)CN1C(=O)c2ccccc2S1(=O)=O | -4.27% |
| C=CCC[C@H](Cc1ccc(F)cc1)C(=O)OC[C@@H](NC(=O)[C@@H](CC=C)CC(=O)N[C@H](CO)Cc1ccccc1)C(C)(C)C | 5.28% |
| Cc1[nH]n(-c2ccccc2)c(=O)c1/C=N/NC(=O)c1ccoc1C | 107% (active) |
| Clc1cccc(CN2COc3c(cc(Cl)c4cccnc34)C2)c1 | 85.5% (active) |
| Cc1noc(C)c1C(=O)N1CCOCC1 | -4.19% |
| CCN1CCN(C(c2cccnc2)c2cc(Cl)c3cccnc3c2O)CC1 (stereo not drawn) | 92.4% (active) |
| COc1ccccc1-c1oc2ccccc2c1C#CCCCCO | -5.68% |
| COc1cccc(CNCCc2c[nH]c3ccccc23)c1OCc1ccccc1F | 82.8% (active) |
| CC(C)(C)Nc1nc(-c2ccccn2)nc2ccccc12 | 118% (active) |
| CC(C)NC(=O)Nc1cccc2c1O[C@H](CN(C)S(=O)(=O)c1cccs1)[C@@H](C)CN([C@H](C)CO)C2=O | -19% |
| Cc1ccccc1NCC(=O)N/N=C\c1ccc([N+](=O)[O-])s1 | 3.12% |
| CC(=O)Nc1ccc(NC(=O)COc2ncnc3ccccc23)cc1 | 1.06% |
| O=C(NCCCN1CCOCC1)c1cn(-c2ccccc2)nc1-c1ccc(F)cc1 | -0.73% |
| CCOCCCNc1nc(-c2ccccc2)nc2ccccc12 | 4.15% |
| Cc1ccc(Nc2c3c(nc4ccccc24)CCC3)cc1 | 82.4% (active) |
| CCOc1ccc(NC(=O)CCC(=O)N/N=C/c2ccc([N+](=O)[O-])s2)cc1 | -9.66% |
| COc1ccc(NC(=O)N(C)C[C@H]2Oc3ccc(NC(=O)C4CC4)cc3C(=O)N([C@H](C)CO)C[C@@H]2C)cc1 | -3.33% |
| CCOC(=O)c1c(NC(=O)c2ccc(S(=O)(=O)N(C)CC3CCCO3)cc2)sc2c1CC(C)(C)NC2(C)C (stereo not drawn) | 25.6% |
| CSc1ncccc1C(=O)NCC(c1ccco1)N1CCCCC1 (stereo not drawn) | -20.2% |
| O=C(COc1ccccc1F)NNC(=O)c1cc(Br)ccc1Cl | 4.16% |
| Cc1cc(Nc2ccccc2)n(C(=O)c2ccc(N)cc2)n1 | -16.4% |

| SMILES | protection from apoptosis |
| --- | --- |
| COc1ccc(-c2nn(-c3ccccc3)cc2/C=C\C(=O)Nc2ccc(C(=O)O)cc2)cc1 | 8.98% |
| Cc1occc1C(=O)N/N=C/c1ccc(-c2cccc([N+](=O)[O-])c2)o1 | 4.96% |
| Cc1cc(C)nc(N/N=C/c2ccc([N+](=O)[O-])o2)n1 | -3.24% |
| Cc1csc2nc(COC(=O)c3cccc(N(C)C)c3)cc(=O)n12 | 0.447% |
| Cc1ccc(S(=O)(=O)NC(=O)Nc2nc(-c3ccc(F)c(F)c3)cs2)cc1 | -25.4% |
| FC(F)(F)c1nc2ccccc2nc1N/N=C/c1ccc(Cl)cc1 | 7.12% |
| CN(C)C(CNC(=O)c1ccc(OCc2cn3ccccc3n2)cc1)c1ccco1 (stereo not drawn) | 0.439% |
| Cc1cc(-c2n[nH]c(=S)n2/N=C/C(Br)=C/c2ccccc2)n[nH]1 | 84.8% (active) |
| CC(C)n1cnc2c(NCc3ccccc3)cc(OCC3CCN(C)CC3)cc21 | -8.55% |
| CN(c1ccccc1)S(=O)(=O)c1cc(C(=O)N2CCN(c3ncccn3)CC2)ccc1Cl | -2.6% |
| CCCCCCn1c(CN2CCCCC2)nc2c1c(=O)n(C)c(=O)n2C | 2.42% |
| CC(=O)Nc1ccc(S(=O)(=O)NCCC(=O)N2CCN(c3ccccc3Cl)CC2)cc1 | 4.22% |
| C/C(N)=C(/C#N)C(=O)COC(=O)c1cc(-c2ccc(C)cc2)nc2ccccc12 | 80.7% (active) |
| O=C1COc2ccc(C(=O)COC(=O)c3ccccc3Cl)cc2N1 | -5.54% |
| COc1ccccc1NC(=O)/C=C/C(=O)O | -6.73% |
| O=C1N[C@H](Cc2c[nH]c3ccccc23)COC(=O)[C@H](Cc2ccc(F)cc2)C/C=C\C[C@H]1CC(=O)N(CCO)Cc1ccccc1 | -0.37% |
| O=C(/C=C/c1ccc([N+](=O)[O-])o1)NNC(=O)c1ccc(F)cc1 | 93.8% (active) |
| Cc1ccc(S(=O)(=O)N(C)C)cc1NC(=O)CN1c2cccc3cccc(c23)S1(=O)=O | -0.228% |
| COc1ccccc1CNC(=O)COC(=O)c1cccs1 | -8.13% |
| Cc1ccc(C(=O)Nc2ccc3c(c2)OCCO3)cc1S(=O)(=O)N1CCOCC1 | 10.2% |
| O=S(=O)(O)Oc1c[nH]c2ccccc12 | 95.8% (active) |
| Cn1c(=O)[nH]c(=O)c2c1nc(N1CCN(C(c3ccccc3)c3ccccc3)CC1)n2CCO | 99.9% (active) |

| SMILES | protection from apoptosis |
| --- | --- |
| NC(=O)C1CCN(C(=O)c2ccc(F)c(S(=O)(=O)N3CCOCC3)c2)CC1 | 0.339% |
| CCN(CC)CCCN=Cc1c(O)n(-c2ccc(C)cc2)c(=O)c2ccccc12 | -3.92% |
| Cc1ccc(SCc2c(C(=O)N/N=C/c3cccnc3)nnn2-c2nonc2N)cc1 | -3.56% |
| COc1ccccc1NC(=O)COC(=O)CNC(=O)C1CCCCC1 | -4.98% |
| CC1CCCCC1NC(=O)COc1ccc(C#N)cc1 (stereo not drawn) | 0.693% |
| O=C(COC(=O)c1ccccn1)NNC(=O)c1ccc(Br)cc1 | -13.1% |
| COc1ccc(CCNC(=O)/C(C#N)=C2\N=C(NC(=O)c3cccs3)c3ccccc32)cc1 | -2.09% |
| CC(Sc1nnc(C2CC2)n1C1CC1)C(=O)Nc1ccc(C(N)=O)cc1 (stereo not drawn) | -0.98% |
| CC(=O)Nc1ccc(S(=O)(=O)Nc2ccc(N3CCCCC3)cc2)cc1 | 119% (active) |
| O=C(COC(=O)COc1cccc(F)c1)NCC1CCCCC1 | -3.55% |
| Cc1noc(C)c1S(=O)(=O)N(C)C[C@H]1Oc2ccc(NC(=O)C3CC3)cc2C(=O)N([C@H](C)CO)C[C@@H]1C | 4.52% |
| NC(=O)CSc1c[nH]c2ccccc12 | 0.633% |
| O=C(N/N=C/c1ccc([N+](=O)[O-])o1)c1cn(-c2ccccc2)nc1-c1ccc(F)cc1 | -1.79% |
| CC(=O)N1c2ccc(S(=O)(=O)N3CCCC(C(=O)Nc4cccc(Cl)c4)C3)cc2CC1C (stereo not drawn) | 6.26% |
| O=S(=O)(NCC1CN(S(=O)(=O)c2ccc3c(c2)OCCO3)C1)c1c(F)cccc1F | -0.452% |
| Cc1c(C(=O)Nc2cccc(S(=O)(=O)N3CCOCC3)c2)oc2ccccc12 | -9.31% |
| COc1ccc(C)cc1NC(=O)c1cc(-c2ccccc2)nc2c1cnn2C(C)C | 15.6% |
| CCCOc1ccc(C(=O)NCCc2ccccc2)cc1 | 9.99% |
| COc1cc(C(=O)NCC(c2ccco2)N2CCCC2)ccc1OCc1ccccc1 (stereo not drawn) | 0.158% |
| CCc1ccc(-c2nn(-c3ccccc3)cc2CSC(=N)N)cc1 | 89.4% (active) |
| COc1cc(C(=O)OCc2cc(=O)n3ccsc3n2)ccc1OC(C)C | -0.396% |
| Cc1ccc(-c2c[n+](CC(=O)Nc3ccccc3)c3n2CCC3)cc1 | -4.97% |

| SMILES | protection from apoptosis |
| --- | --- |
| COc1ccc(S(=O)(=O)Nc2ccc3oc(C)c(C(C)=O)c3c2)cc1 | 87.4% (active) |
| Cc1ccc(OCc2cc(C(=O)N(C)CCc3ccccc3)no2)cc1C | -0.126% |
| O=C(c1cccc(Cl)c1)N1CCN(Cc2ccccc2)CC1 | -9.96% |
| O=C(NCCc1ccccc1)C1CCN(S(=O)(=O)c2ccc(Br)s2)CC1 | 2.68% |
| COc1ccc(S(=O)(=O)N(C)C[C@H]2Oc3c(NC(=O)Nc4ccc5c(c4)OCO5)cccc3C(=O)N([C@H](C)CO)C[C@@H]2C)cc1 | 2.68% |
| COc1ccccc1-c1sc2ccccc2c1C#CC1(O)CCCCC1 | -12% |
| CC(C)(C)C(=O)Nc1ccc(C(=O)N/N=C/c2ccccc2OC(=O)c2ccc(Cl)cc2Cl)cc1 | 87.8% (active) |
| Cc1ccc(-c2nn(-c3ccccc3)cc2C(=O)NC2CCC(O)CC2)cc1 (stereo not drawn) | 1.53% |
| S=c1[nH]nc(NCCc2ccccc2)s1 | -4.61% |
| CCN(C[C@H]1N[C@@](CC)(C(=O)OC)[C@H]2C(=O)N(Cc3ccccc3)C(=O)[C@@H]12)S(=O)(=O)c1ccccc1 | -2.88% |
| Cc1cc2nc(-c3ccc(NC(=O)c4cccnc4)cc3)oc2cc1C | 104% (active) |
| Cc1ccc(S(=O)(=O)N2[C@@H](c3ccc(Br)cc3)C(C(=O)O)=C[C@H]2CC2CCCC2)cc1 | -9.97% |
| O=S(=O)(c1ccc(SCc2ccccc2)nc1)N1CCCCCC1 | -5.69% |
| CCN(CC)c1ccc(/C=N/NC(=O)CNC(=O)c2cccnc2)cc1 | 4.98% |
| COc1ccc(C(=O)C(C)OC(=O)c2cccc(S(=O)(=O)Nc3c(C)n(C)n(-c4ccccc4)c3=O)c2)cc1 (stereo not drawn) | -20.9% |
| O=c1c([N+](=O)[O-])cc(C(F)(F)F)cn1Cc1cccc(Cl)c1 | -7.45% |
| O=C(COC(=O)C1CCCO1)Nc1nc(-c2ccc(F)cc2)cs1 (stereo not drawn) | 0.639% |
| CC(=O)NC(=S)Nc1ccc(NC(=O)c2cccnc2)cc1 | -1.43% |
| Cc1ccc(N2C(=O)N3[C@@H]4c5ccccc5OC[C@@H]4[C@@H](c4ccccc4)[C@@]3(C)C2=O)cc1 | -1.96% |
| COc1ccc(-c2nn(-c3ccccc3)cc2/C=N/Nc2ccccn2)cc1OC | 59.9% |
| Cc1cccc(NC(=S)Nc2ccc(Cl)c(Cl)c2)c1 | 2.17% |
| COc1ccc2cc1Oc1ccc(cc1)C[C@H]1c3cc(c(OC)cc3CCN1C)Oc1c(O)c(OC)cc3c1[C@H](C2)N(C)CC3 | 98.5% (active) |
